In one experiment the target is C9orf172. The experiment can be described thus: pooled miR-30 sensor sort-seq; sequence = guide strand. Particulars: shRNA.
As to TATGAGTCGCTGGGCGTCGGGG, the sensor-assay potency score (higher = more potent) is -1.22. Still for that read-out and setting: next, TTGATGTCCTGGTACACGGTCG: -0.476; TTGGCCTCGACGAACTCGCAAA: -1.39. As to TACCTTCCGAAGTCCTCCGTGT, the sensor-assay potency score (higher = more potent) is -0.162.

ATGATCATGCACATGAAGGGGC had a sensor-assay potency score (higher = more potent) of 0.238. Turning to TAGGTGTAGCAGCTGTGGCAGG, the sensor-assay potency score (higher = more potent) was -0.976.

The sequence TAGTAGGCGTCGAAGGTTGGGC gave a sensor-assay potency score (higher = more potent) of -0.683. Take TAGTAGGTGTAGCAGCTGTGGC: the sensor-assay potency score (higher = more potent) is -1.29. In turn, TCATCAGGTCGTCCTCGTCGGC yielded a sensor-assay potency score (higher = more potent) of -1.75. As for TCTCGGACAGGGACAGTGCGGC, the sensor-assay potency score (higher = more potent) is -0.804. Turning to TTGTCAGTGATGGTGATCTCGG, the sensor-assay potency score (higher = more potent) is -1.12. On the same count and under the same terms, the value for TTGAACATGGTCTCGGTGCGCC was -0.301.

The target in a further experiment is C9orf30. The description is as above. Conditions: shRNA.
For TTACAGGTTACTGACCGCCAAG, the sensor-assay potency score (higher = more potent) is -1.66.

TTCAGAAGACTATAACAGCTTC showed a sensor-assay potency score (higher = more potent) of -0.358. Consider AGAACTTCCATTTTTATCCTGT, for which the sensor-assay potency score (higher = more potent) was -0.0866. On to TATTCTGACAGCTGAACACGAG, for which the sensor-assay potency score (higher = more potent) is -0.517.

The sequence TTTTCTTACATTCCAGCACATA registered a sensor-assay potency score (higher = more potent) of -1.58. In the case of TTGTTGATGGTGTTCTTCCTCA, the sensor-assay potency score (higher = more potent) is -0.2. Same read-out and setting: next, TTATCCTGTGTTCCTCCTCTGC: -1.19. ATCACTTTTCTTACATTCCAGC: the sensor-assay potency score (higher = more potent) was -1.2. With TATACTTTTCTACTAAAGCCAG, the sensor-assay potency score (higher = more potent) was -0.895. Still for that read-out and setting: next, TTATTGAGAACTTCCATTTTTA: -0.9.

TTTATTGAGAACTTCCATTTTT: the sensor-assay potency score (higher = more potent) was -0.999.

Regarding TTAAATGAGGAAACAGGCCATT, the sensor-assay potency score (higher = more potent) was -1.27.
Note: reference of the scale not given here.
